Results with a measured potency or affinity are listed apart. The source made the active and inactive calls.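 The calls were made as follows: active = TRPC4 ion channel inhibited over 30% at some tested dose, with a fitted dose response curve; inactive = no inhibition or no dose response curve.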

20 compounds from PubChem BioAssay AID492994 (Johns Hopkins Ion Channel Center, 2010) can be followed below.

The target of this assay is Short transient receptor potential channel 4 (Mus musculus) (UniProt Q9QUQ5). The assay is described as follows: potency of mouse TRPC4 calcium flux blockers – cell-based, HEK293 TRPC4/mu-opioid, DAMGO stimulus, Fluo-4, dose response (AID 492994). Particulars: HEK293 TRPC4/mu-opioid cells, Fluo-4 calcium flux, DAMGO-activated; series mostly up to 20 µM.
Chain of Short transient receptor potential channel 4 (Mus musculus) (Q9QUQ5 whole entry, looked up): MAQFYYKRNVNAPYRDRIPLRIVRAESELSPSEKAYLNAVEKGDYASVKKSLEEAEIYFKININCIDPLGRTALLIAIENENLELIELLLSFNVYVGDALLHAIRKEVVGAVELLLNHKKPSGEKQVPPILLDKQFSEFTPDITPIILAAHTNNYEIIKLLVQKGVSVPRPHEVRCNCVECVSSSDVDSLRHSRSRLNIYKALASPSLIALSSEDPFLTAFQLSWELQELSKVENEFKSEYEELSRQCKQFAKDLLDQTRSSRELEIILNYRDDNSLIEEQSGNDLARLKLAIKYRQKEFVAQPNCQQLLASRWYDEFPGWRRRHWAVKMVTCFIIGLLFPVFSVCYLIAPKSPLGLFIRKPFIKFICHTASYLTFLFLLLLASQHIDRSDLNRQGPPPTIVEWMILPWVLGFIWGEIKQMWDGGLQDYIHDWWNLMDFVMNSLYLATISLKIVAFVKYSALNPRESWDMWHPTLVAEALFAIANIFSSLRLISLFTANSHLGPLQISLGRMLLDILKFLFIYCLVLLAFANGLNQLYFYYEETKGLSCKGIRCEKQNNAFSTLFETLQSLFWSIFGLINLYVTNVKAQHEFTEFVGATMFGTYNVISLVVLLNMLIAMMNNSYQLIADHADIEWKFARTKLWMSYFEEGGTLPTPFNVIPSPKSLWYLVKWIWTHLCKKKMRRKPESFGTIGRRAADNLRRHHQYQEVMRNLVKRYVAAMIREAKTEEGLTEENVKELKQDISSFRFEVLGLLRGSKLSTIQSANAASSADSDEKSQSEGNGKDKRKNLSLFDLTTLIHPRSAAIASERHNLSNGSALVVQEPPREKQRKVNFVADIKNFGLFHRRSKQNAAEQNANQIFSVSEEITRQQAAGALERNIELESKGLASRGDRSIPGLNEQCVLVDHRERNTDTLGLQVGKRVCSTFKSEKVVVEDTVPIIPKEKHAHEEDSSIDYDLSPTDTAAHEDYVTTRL

`Cc1ccnc(N2CCCC2)c1`: the result was inactive.

With `Cc1cc(N2CCCCC2)nc2c(C)cccc12`, the result was inactive.

For `c1ccc(-c2cc(N3CCCC3)nc3ccccc23)cc1`, the outcome was inactive.

`Cc1ccnc(N2CCCCCC2)c1`: the outcome was inactive.

Take `Cc1ccnc(N2CCCC2)n1`: the outcome was inactive.

Turning to `FC(F)(F)c1cc(N2CCCCC2)nc2ccccc12`, the outcome was inactive.

As for `Cc1ccnc(N2CCCCC2)n1`, the outcome was inactive.

On to `COc1ccccc1N1CCN(c2cc(C)c3ccccc3n2)CC1`, for which the result was inactive.

For `c1ccc(-c2cc(N3CCCCC3)nc3ccccc23)cc1`, the result was inactive.

Take `c1ccc(-c2cc(N3CCCCCC3)nc3ccccc23)cc1`: the outcome was inactive.

With `Cc1cc(N2CCN(CC3CCCO3)CC2)nc2ccccc12` (stereo not given), the result was inactive.

With `Cc1ccnc(N2CCCCC2)c1`, the result was inactive.

`FC(F)(F)c1cc(N2CCCC2)nc2ccccc12`: the result was inactive.

For `CCc1ccc2nc(N3CCCCC3)cc(C)c2c1`, the outcome was inactive.

Regarding `COc1ccc(N2CCN(c3cc(C)c4ccccc4n3)CC2)cc1`, the result was inactive.

On to `FC(F)(F)c1cc(N2CCCCCC2)nc2ccccc12`, for which the outcome was inactive.

Take `Cc1cc(N(C)CCN(C)C)nc2ccccc12`: the result was inactive.

With `Cc1cc(N2CCN(c3ccccc3C#N)CC2)nc2ccccc12`, the outcome was inactive.

As for `Cc1cc(N2CCCCCC2)nc2c(C)cccc12`, the result was inactive.

For `Cc1ccnc(N2CCCCCC2)n1`, the result was inactive.
